Source: PubChem (University of Kansas High Throughput Screening Laboratory)
mHTT-CaM PPI inh: mHTT-calmodulin interaction abrogation. AlphaScreen His-mHTT/GST-CaM binding, luminescence. inhibition, % at 15 µM. 190,000 tested, 3.6% active. AID 1671202
Pf apPOL block: Pf-apPOL DNA polymerase inhibition | Recombinant Pf-apPOL, molecular beacon fluorescence, 1.5 h | inhibition, % at 10 µM | 210,000 tested, 0.25% active
Hits are given with their value; n = inactive; x = not tested or not shown; + = active, no number; ! = a repeat was not active. In the library only some 3.5% were active in any assay of this set; here they are far more common. Rule as the data show it: active = inhibition above about 50%; inactive = the rest.

SMILES	mHTT-CaM PPI inh	Pf apPOL block
CC(=O)C1=C(C)NC(SCC(=O)c2ccc(C)cc2)=C(C#N)C1c1ccco1 (centres undefined)	n	n
CCCCN(C)Cc1c(O)ccc2c1OC(=Cc1ccc(OC)c(OC)c1OC)C2=O	n	n
O=C1c2ccccc2-c2onc3c(Cl)cc(O)c1c23	53	n
CC(=O)Nc1ccc(NC(=O)c2c(-c3ccccc3Cl)noc2C)cc1	n	n
CC(C)n1c(=O)c(NCc2ccc(F)c(Cl)c2)nc2ccncc21	87	n
CC(=O)N1CCN(CC(=O)N2N=C(c3ccc(C)c(C)c3)CC2c2ccccc2)CC1 (centres undefined)	n	n
COc1ccc(NC(=O)C2CC(=O)N(c3ccc4c(c3)CCN4C(C)=O)C2)c(OC)c1 (centres undefined)	n	n
CCS(=O)(=O)c1ccc(CC(=O)Nc2nnc(-c3ccccc3Cl)o2)cc1	68	n
O=C1NC(=Nc2ccccc2)S/C1=C\c1ccc2c(c1)OCO2	n	n
COc1ccc(OCC(=O)N2CCc3c(c(COCc4ccccc4F)nn3C)C2)cc1	n	n
O=[N+]([O-])c1cc(CN2CCC(c3ccccc3)C2)c(O)c2ncccc12 (centres undefined)	100.3	n
COc1ccc([C@H]2C=C3CNS(=O)(=O)[C@H]3C[C@H]2OC(=O)c2cccc(C)c2)cc1	82	n
CNC(=O)N(Cc1cnn(C)c1)c1ccc(C)cc1C	n	n
CCCC(=O)NC(c1ccccc1OC)c1ccc2cccnc2c1O (centres undefined)	99	n
O=C(O)CCC(=O)Nc1nc2n(n1)C(c1ccccc1)C=C(c1ccccc1)N2 (centres undefined)	n	n
CC(C)(Oc1ccc(Cl)cc1)C(=O)Nc1nnc(-c2ccsc2)o1	n	n
CCn1c(N2CCCC(C(=O)NCc3ccc(F)cc3)C2)cc(=O)n(C)c1=O (centres undefined)	n	n
O=C(Nc1cccc(F)c1)C1CC(=O)N(CCc2c[nH]c3ccc(Cl)cc23)C1 (centres undefined)	66	n
Cc1cc(C)cc(C(=O)N2CCC(C(=O)NCc3csc(-c4ccccc4)n3)CC2)c1	n	n
COc1ccc(CC(=O)NNC(=O)CSCC(=O)O)cc1OC	x	n
CCn1c(C2CCN(S(=O)(=O)c3cc(Cl)ccc3OC)C2)nc2cccnc21 (centres undefined)	n	n
CC(C)c1ccc(/C=C2\N=C(c3ccc([N+](=O)[O-])cc3)OC2=O)cc1	n	n
COc1ccc(S(=O)(=O)Nc2ccc(Nc3ccccc3)cc2)cc1	89	n
c1ccc(-c2ccc(-c3nc4ccc(-c5ccccc5)cc4o3)cc2)cc1	x	n
O=C(O)Cc1c[nH]c2ccc(O)cc12	84.8	95.0!
SMILES	mHTT-CaM PPI inh	Pf apPOL block
COc1ccc(CNC(=O)c2sc3cc(F)ccc3c2Cl)c(OC)c1	n	n
c1ccc(C2=NN3C(C2)c2ccccc2OC32CCCC2)cc1 (centres undefined)	51.0	n
Cc1ccc(C(=O)Nc2nnc3ccccn23)cc1	n	n
Cc1ccc(-n2cc(C(=O)N3CCCC3)c3ccccc3c2=O)cc1C	n	n
COc1ccc(C(=O)C[n+]2cc(Br)cc3ccccc32)cc1[N+](=O)[O-]	n	n
Cn1ccc2c(N(Cc3ccccc3)Cc3ccccc3)cc3c(c21)C1CCC3C1 (centres undefined)	n	n
Cc1cc(=O)oc2c3c(ccc12)OCN(c1ccc(Cl)cc1)C3	n	n
O=S(=O)(Nc1cccnc1)c1ccc2[nH]c3c(c2c1)CCCCC3	n	n
CC1CCN(C2=CC(=O)N(c3ccc(C(=O)N4CCCCCC4)cc3)C2=O)CC1	n	n
CC(C)CC(=O)N1CCCC(COc2ccc(C(=O)NC(C)C)cc2)C1 (centres undefined)	n	n
CC1OS(=O)OC1(c1ccccc1)c1ccccc1 (centres undefined)	n	n
Cc1ccc(C)c(Cc2c(C)nc3c(C(=O)NCCc4ccccc4)cnn3c2C)c1	66	n
CCN(CC)c1ccc(/C=C(\C#N)c2nc3ccccc3s2)cc1	n	n
Cc1nc2c(C(=O)NCCC(C)C)cnn2c(C)c1Cc1cccc(Cl)c1	n	n
CCN1c2cc(F)ccc2C(=O)NC12CCN(C(=O)c1ccc(C)cc1)CC2	n	n
CCCCc1c(C)c(C#N)c2nc3ccccc3n2c1NCCN1CCOCC1	n	n
COc1cc(/C=C2/N=C(c3c(-c4ccccc4)noc3C)OC2=O)cc(OC)c1OC	n	n
COc1ccc(NC(=O)c2c(NCc3ccccn3)sc3c2CCC(C)C3)c(OC)c1 (centres undefined)	n	n
O=C1OCCN1C(=O)[C@H]1[C@H](c2ccccc2)C(c2ccccc2)=NN1c1ccccc1	n	n
CCC(=O)Nc1ccc(S(=O)(=O)NCCc2ccc(N(C)C)cc2)c(C)c1	n	n
O=C(c1ccc(/C=C2\Sc3ccccc3N(Cc3ccc(F)cc3)C2=O)cc1)N1CCOCC1	n	n
COc1ccccc1/C=C1\SC(=O)N(CNc2cccc(C)c2)C1=O	58	n
CCOc1ccc(/C=C2\C(=O)ON=C2C)cc1OC	64	n
CCC(=O)Nc1cccc(-c2noc(C3CCN(C(=O)c4ccc(F)cc4)CC3)n2)c1	n	n
Cn1nc(C(=O)N2CCc3c(nc4cc(-c5ccccc5)[nH]n4c3=O)C2)c2ccccc21	61.1	n
SMILES	mHTT-CaM PPI inh	Pf apPOL block
CN1CCCN(Cc2ccccc2[N+](=O)[O-])CC1	n	n
CCCCN(C)C(=O)c1cc2c(n1C)CCN(Cc1cccc(F)c1)C2	n	n
CCOC(=O)c1oc2c(CN3CCCCC3C)c(O)ccc2c(=O)c1-c1ccccc1OC (centres undefined)	n	n
COc1ccc(OC)c(C2CC(c3ccc(Br)cc3)Nc3nnnn32)c1 (centres undefined)	57.6	n
CCC(Sc1nc(C)cc(C)n1)C(=O)Nc1ccc([N+](=O)[O-])cc1 (centres undefined)	n	n
Cc1nc(O)c(C(c2cccc([N+](=O)[O-])c2)c2c(O)nc(C)[nH]c2=O)c(=O)[nH]1	n	n
Cc1ccc(C)c(N2CCC(C(=O)Nc3cccc(C(F)(F)F)c3)C2=O)c1 (centres undefined)	78.7	n
COc1cccc(C2C=C(c3ccc(Br)cc3)Nc3nnnn32)c1OC (centres undefined)	n	n
CCOc1ccc(C(=O)Nc2ccccc2N2CCOCC2)cc1Br	n	n
CCC(=O)Nc1nc(C)c(-c2csc(Nc3ccc(N(C)C)cc3)n2)s1	93	n
COc1ccc(OC)c(N=Cc2c(C)[nH]n(-c3ccccc3)c2=O)c1	67	n
COc1cc(/C=C2\NC(=O)NC2=O)cc(OC)c1O	n	n
CC1CCN(C(=O)c2cnn3ccc(C4CCN(C(=O)C5CCC5)CC4)cc23)CC1	n	n
CN1CCCN(Cc2ccc([N+](=O)[O-])cc2)CC1	n	n
O=C(Nc1nc2ccccc2s1)C1CC(=O)N(CCc2c[nH]c3ccc(Cl)cc23)C1 (centres undefined)	100	n
CC(C)(C)NC(=O)c1nn2c(c1Cl)NC(c1ccccc1)CC2C(F)(F)F (centres undefined)	n	n
COc1ccccc1NC(=O)CSCc1nc2ccccc2c(=O)n1-c1ccccc1Cl	n	n
O=S(=O)(NCCc1ccccc1)c1ccc2[nH]c3c(c2c1)CCCC3	95	n
S=c1[nH]nc(-c2cc(-c3ccccc3)n[nH]2)n1/N=C/C=C/c1ccco1	+	x
Cc1ccc(Sc2nccnc2N2CCCC(C(=O)NC(C)C)C2)cc1 (centres undefined)	n	n
Oc1c(Cl)cc(Cl)cc1C=Nc1ccccc1-c1nc2ccccc2[nH]1	x	n
